Laboratory results as given in PubChem BioAssay (NCATS).
A number with no mark means an inactive call. Results filed as inconclusive are left out. Active and inactive are the calls of the source. Unless noted, calls follow the shape of the dose curve; as a rule, active = well fitted curve in either direction with a large enough effect (not every such curve was filed as active); inconclusive = small, poorly fitted or top-dose-only effect, or another doubt; inactive = flat fitted curve, though single readings scatter.

Experiments:
[1] = NFAT Signaling Pathway (AID 444); conditions: Jurkat NFAT-bla M1, carbachol, beta-lactamase ratio, 5 h; at 17.2 µM (top of the series) unless noted;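 also: carbachol stimulus at about its EC50 of 1 µM final; % is scaled to controls: 0 for no effect and ±100 for the full control effect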
In short: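 Jurkat cells carrying an NFAT-driven β-lactamase reporter and co-transfected muscarinic M1 receptor were treated with compound plus carbachol (1 uM final, an EC50 level) for 5 h at 37 °C. CCF4 loading followed for 1 h at RT; 460/530 nm ratio gave %activity.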

[2] = molecular target: Glucocorticoid receptor (Homo sapiens) (UniProt P04150); experiment: GR-GFP Redistribution (AID 450;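 active = compounds whose dose series gives a full or clear partial fitted curve of increased nuclear translocation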; also: potency is read from the fitted curve at half-maximal effect)
[3] = Stat Signaling Pathway (AID 446); conditions: ME-180 SIE beta-lactamase reporter, IL-6 stimulated, 5 h; at 17.2 µM (top of the series) unless noted;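 also: ME-180 cervical cancer cells given 40 pM IL-6 alongside compound; SIE-controlled beta-lactamase reporter measured as 460/530 nm FRET emission ratio; % is scaled to controls: 0 for no effect and ±100 for the full control effect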
In short: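 ME-180 cells carrying a SIE-driven beta-lactamase reporter are stimulated with 40 pM IL-6 for 5 h at 37C in the presence of compound. The 460/530 nm FRET substrate ratio is read after 2.5 h at RT. Data are normalised to 300 pM IL-6 and to 125 nM JAK inhibitor controls.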

[4] = qHTS Assay for Identification of Small Molecule Agonists for Hypoxia Response Element Signaling Pathway (AID 914; active = well fitted activation curve with a large enough effect in the signal ratio, with a control signal flat, not every such curve was filed as active; the % refers to the signal ratio; also: % of control where 0% means no effect); conditions: ME-180 (cervical carcinoma) HRE-bla reporter, beta-lactamase ratio, CoCl2, 17 h; activation: stronger effect = higher value
In short: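 AC50 values come from titration-series %Activity, taken as the 460/530nm ratio of CCF4 fluorescence (excitation 405nm). CellSensor HRE-bla ME-180 cells were treated 17 hours at 37 C with compound plus an EC50 level of CoCl2.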

Chain of Glucocorticoid receptor (Homo sapiens) (P04150 whole entry, looked up): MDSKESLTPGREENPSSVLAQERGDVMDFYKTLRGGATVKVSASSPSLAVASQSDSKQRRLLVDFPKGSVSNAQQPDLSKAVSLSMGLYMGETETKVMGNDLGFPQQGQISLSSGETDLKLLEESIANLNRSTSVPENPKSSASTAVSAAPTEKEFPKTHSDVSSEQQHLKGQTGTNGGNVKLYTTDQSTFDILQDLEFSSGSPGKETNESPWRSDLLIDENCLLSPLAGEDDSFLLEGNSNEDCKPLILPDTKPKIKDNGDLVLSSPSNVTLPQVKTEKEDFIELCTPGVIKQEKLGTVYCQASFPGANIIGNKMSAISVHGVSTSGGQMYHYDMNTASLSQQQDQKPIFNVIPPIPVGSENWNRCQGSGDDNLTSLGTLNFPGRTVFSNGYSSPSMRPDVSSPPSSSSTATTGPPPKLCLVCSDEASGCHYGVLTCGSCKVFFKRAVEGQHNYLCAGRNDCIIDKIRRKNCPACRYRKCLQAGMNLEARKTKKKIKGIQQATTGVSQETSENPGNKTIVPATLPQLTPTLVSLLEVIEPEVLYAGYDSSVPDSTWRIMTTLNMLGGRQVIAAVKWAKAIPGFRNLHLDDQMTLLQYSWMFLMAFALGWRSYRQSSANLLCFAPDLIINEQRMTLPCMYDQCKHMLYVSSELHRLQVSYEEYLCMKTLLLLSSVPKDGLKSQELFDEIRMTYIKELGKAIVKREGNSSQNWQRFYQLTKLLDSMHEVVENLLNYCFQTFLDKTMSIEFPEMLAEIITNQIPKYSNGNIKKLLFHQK

| SMILES | activity change, negative = inhibition [1] | Potency [2] [µM] | activity, negative = inhibition [3] [%] | activation [4] [%] |
| --- | --- | --- | --- | --- |
| OCCNc1ncnc2c1c(-c1ccccc1)c(-c1ccccc1)n2Cc1ccco1 | -23.1% | > 20.6 | – | – |
| COc1ccc(-c2nnc3sc(-c4ccccc4OC)nn23)cc1 | -23.6% | > 20.6 | – | – |
| CC(=Nc1cccc(O)c1)c1sc2ccccc2c1O | -27.3% | > 20.6 | – | – |
| CCSc1nc(N)c(C#N)c(-c2ccccc2Cl)c1C#N | -7.47% | > 20.6 | – | – |
| COc1cccc(OCCN2CCN(c3ncnc4c3cnn4-c3ccccc3)CC2)c1 | -29.6% | > 20.6 | – | – |
| COc1ccc(NC(=O)CSC2=C(C#N)C(c3ccco3)C3=C(CCCC3=O)N2)c(OC)c1 (stereo unspecified) | -6.5% | > 20.6 | -8.16 | -27.4 |
| O=C(Oc1oc(-c2ccco2)nc1C=Nc1ccccc1)c1ccco1 | -124% (active) | > 20.6 | – | – |
| COc1ccccc1-c1nn2c(-c3ccc(C(C)(C)C)cc3)nnc2s1 | -12.3% | > 20.6 | – | – |
| COc1ccc(C(=O)CSC2=C(C#N)C3(CCCCC3)C(C#N)=C(N)N2)cc1 | 14.6% | > 20.6 | – | – |
| COc1ccccc1C(=O)NC(=Nc1nc2ccccc2o1)NC(=O)c1ccccc1OC | -110% (active) | > 20.6 | – | – |
| Cc1ccc(NC(=O)CSC2=C(C#N)C(c3ccc4c(c3)OCO4)CC(=O)N2)cc1C (stereo unspecified) | -0.339% | > 20.6 | – | – |
| O=C(Oc1oc(-c2ccco2)nc1C=Nc1ccccc1)c1ccoc1 | -123% (active) | > 20.6 | – | – |
| CN1Cc2c(N3CCOCC3)nc(SCc3ccccc3)c(C#N)c2CC1(C)C | – | > 20.6 | -1.83 | – |
| CCN(CC)c1ccc(-c2nn3c(-c4cccnc4)nnc3s2)cc1 | – | > 20.6 | -29.8 | – |
| CC1(C)Cc2c(sc3c2C2=NCCN2C=N3)CS1 | – | > 20.6 | 5.3 | – |
| Cc1cc(/C=c2/sc3nc4ccccc4n3c2=O)c(C)n1-c1ccccn1 | – | > 20.6 | -5.6 | – |
| O=c1c2sc3nc(N4CCOCC4)c4c(c3c2ncn1Cc1ccco1)CCCC4 | – | > 20.6 | -14.9 | – |
